The text below walks through data of PubChem BioAssay (EPA / NIEHS).

Experiment [1] is described as follows: ATG_RORE_CIS: Attagene CIS-FACTORIAL HepG2 Assay for human RAR-related Orphan Receptor Element (RORE) (AID 2282959). Particulars: HepG2 Attagene cis-factorial RORE reporter, mRNA; actives raise or lower the signal. Summed up:
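HepG2 cells carrying transiently transfected cis-regulated reporter units; RORE-driven reporter mRNA quantified 24 h post-dosing by RT-PCR, 6-FAM primer extension, HpaI digestion and capillary electrophoresis. Bidirectional fit versus DMSO.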

Experiment [2] addresses Transcription factor Sp1 (Homo sapiens) (UniProt P08047). Nature of the experiment: ATG_Sp1_CIS: Attagene CIS-FACTORIAL HepG2 Assay for human Specificity Protein 1 (Sp1) (AID 2282961). The note with it: HepG2 Sp1 cis-reporter transcription, actives raise or lower the signal. The gist of the method:
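HepG2 cells transiently transfected with multiplexed cis-regulated reporter constructs, chemical exposure 24 h. Reporter mRNA quantified by RT-PCR with capillary electrophoresis; bidirectional fit relative to DMSO.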

A short description of experiment [3]: ATG_SREBP_CIS: Attagene CIS-FACTORIAL HepG2 Assay for human Sterol Regulatory Element Binding (SREBP) (AID 2282962). Particulars: HepG2 Attagene cis-factorial SREBP reporter, mRNA; actives raise or lower the signal. Summed up:
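HepG2 cells transiently transfected with multiplexed cis-promoter reporter units sensing endogenous transcription factors; reporter mRNA measured 24 h after dosing by RT-PCR, 6-FAM labeling, HpaI digestion and capillary electrophoresis. Bidirectional fit versus DMSO.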

Experiment [4] addresses Signal transducer and activator of transcription 3 (Homo sapiens) (UniProt P40763). Nature of the experiment: ATG_STAT3_CIS: Attagene CIS-FACTORIAL HepG2 Assay for human Signal Transducer and Activator of Transcription 3 (STAT3) (AID 2282963). Particulars: HepG2, Attagene cis-factorial STAT3 reporter transcription; actives raise or lower the signal. Summed up: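 Transcript-level reporter assay. HepG2 transient MRTU transfection, 24 h exposure, fluorescence detection after RT-PCR and CE; DMSO baseline.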

Experiment [5] is described as follows: ATG_TA_CIS: Attagene CIS-FACTORIAL HepG2 Assay for human TA Basal Promoter (AID 2282964). The note with it: HepG2 Attagene CIS-factorial TA basal promoter reporter; actives raise or lower the signal. The gist of the method: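 Fluorescence from labelled RT-PCR reporter fragments, separated by capillary electrophoresis, gives the signal. Cells: HepG2 transiently carrying multiple reporter units, 24 h chemical dosing. Gain or loss relative to DMSO.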

Experiment [6] can be described thus: ATG_TCF_b_cat_CIS: Attagene CIS-FACTORIAL HepG2 Assay for human T-Cell-Factor with beta-catenin (TCF/b-cat) (AID 2282965). Particulars: HepG2 TCF/beta-catenin cis-reporter transcription, actives raise or lower the signal. Summed up:
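Using capillary electrophoresis as the read-out, labelled reporter cDNA fragments from transiently transfected HepG2 were sized and quantified. Exposure lasted 24 hours; activity in either direction was referenced to DMSO.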

Experiment [7] in a line: ATG_TAL_CIS: Attagene CIS-FACTORIAL HepG2 Assay for human TAL Basal Promoter (AID 2282966).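 Also: background control endpoint measuring basal TAL promoter reporter mRNA not a specific factor.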 Particulars: HepG2 Attagene cis-factorial TAL promoter reporter; actives raise or lower the signal. The gist of the method: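 In this cell-based multiplex, HepG2 liver cells bearing cis-promoter reporter constructs are dosed for 24 hours. Total RNA is reverse-transcribed and amplified, labelled fragments are sized by capillary electrophoresis, and signal changes are fitted bidirectionally versus DMSO.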

Experiment [8] can be described thus: ATG_TGFb_CIS: Attagene CIS-FACTORIAL HepG2 Assay for human Transforming Growth Factor (TGF) (AID 2282967). Particulars: HepG2 Attagene CIS TGFb reporter, mRNA transcription; actives raise or lower the signal. The gist of the method: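 Bidirectional fitting relative to DMSO gave the endpoint. Underlying data: reporter mRNA from HepG2 cells carrying transiently transfected cis-regulated reporter constructs, harvested 24 h after dosing and analyzed by RT-PCR and capillary electrophoresis.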

Experiment [9] can be described thus: ATG_VDRE_CIS: Attagene CIS-FACTORIAL HepG2 Assay for human Vitamin D Receptor Element (VDRE) (AID 2282968). Particulars: HepG2 VDRE cis-reporter transcription, actives raise or lower the signal. The gist of the method: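 RT-PCR/CE readout of reporter mRNA; HepG2, transient transfection, 24 h dosing; DMSO baseline; bidirectional analysis.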
Experiment [10] has as its target Estrogen receptor (Homo sapiens) (UniProt P03372). The experiment can be described thus: ATG_ERa_TRANS: Attagene TRANS-FACTORIAL HepG2 Assay for human Estrogen Receptor alpha (ERa) (AID 2282970; active = hit-call score of the fitted dose curve at least 0.9, where 1 is the maximum). Particulars: HepG2 Attagene TRANS ERa GAL4 reporter, mRNA. Summed up: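 After 24 h of compound treatment, RNA from HepG2 cells bearing transfected GAL4-UAS reporter constructs is converted to cDNA, amplified and fluorescently labelled. Capillary electrophoresis resolves the ERa-linked reporter; DMSO serves as negative control.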

Experiment [11] concerns the target X-box-binding protein 1 (Homo sapiens) (UniProt P17861). The experiment can be described thus: ATG_Xbp1_CIS: Attagene CIS-FACTORIAL HepG2 Assay for human X-box Binding Protein 1 (XBP1) (AID 2282972). The note with it: HepG2 XBP1 cis-element reporter, Attagene multiplex; actives raise or lower the signal. The gist of the method:
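HepG2 cells transiently transfected with multiple cis-element reporter units report endogenous TF activity; 24 h exposure, then reporter mRNA measured by RT-PCR, 6-FAM labelling, HpaI digestion and capillary electrophoresis. Bidirectional fitting versus DMSO.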

Experiment [12] can be described thus: ATG_Sox_CIS: Attagene CIS-FACTORIAL HepG2 Assay for human SRY-box transcription factor (SOX) (AID 2282960). Particulars: HepG2 Attagene cis-factorial SOX reporter, mRNA; actives raise or lower the signal. Summed up: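 HepG2 cells transiently transfected with multiple cis-regulated reporter units, then dosed for 24 h. Reporter mRNA quantified by RT-PCR, fluorescent labelling, HpaI digestion and capillary electrophoresis; bidirectional fit versus DMSO.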

Experiment [13] concerns the target Steroid hormone receptor ERR1 (Homo sapiens) (UniProt P11474). Nature of the experiment: ATG_ERRa_TRANS: Attagene TRANS-FACTORIAL HepG2 Assay for human Estrogen-Related Receptor alpha (ERRa) (AID 2282971; active = hit-call score of the fitted dose curve at least 0.9, where 1 is the maximum). The note with it: HepG2 Attagene TRANS reporter, ERRa transactivation. The gist of the method:
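Transfected HepG2, 24 h dosing, ERRa-Gal4 chimera driving GAL4-UAS reporter. Readout: reporter mRNA via RT-PCR plus capillary electrophoresis (fluorescence). Positive direction vs DMSO control.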

The nature of experiment [14]: ATG_M_19_TRANS: Attagene TRANS-FACTORIAL HepG2 Assay for M19 Transcription Factor (Internal Marker) (AID 2282974; active = hit-call score of the fitted dose curve at least 0.9, where 1 is the maximum). Particulars: HepG2 Attagene TRANS-FACTORIAL M19 internal marker reporter. The gist of the method: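 HepG2 transiently transfected with GAL4-UAS multiplex reporter constructs, exposed 24 h; reporter RNA quantified by RT-PCR, 6-FAM labeling, HpaI digestion and capillary electrophoresis; internal background marker fitted upward versus DMSO.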

Experiment [15] has as its target Estrogen-related receptor gamma (Homo sapiens) (UniProt P62508). Nature of the experiment: ATG_ERRg_TRANS: Attagene TRANS-FACTORIAL HepG2 Assay for human Estrogen-Related Receptor gamma (ERRg) (AID 2282977; active = hit-call score of the fitted dose curve at least 0.9, where 1 is the maximum;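 also: hits increase reporter signal over DMSO so potencies reflect activators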). The note with it: HepG2 Attagene TRANS reporter, ERRg transactivation. The gist of the method: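 Transfect HepG2 with multiple GAL4-UAS reporter transcription units; dose chemicals 24 h; isolate RNA, reverse-transcribe with oligo(dT), PCR-amplify, label with 6-FAM, digest with HpaI; size fragments by capillary electrophoresis. DMSO serves as negative control.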

For experiment [16], the target named is Glucocorticoid receptor (Homo sapiens) (UniProt P04150). Nature of the experiment: ATG_GR_TRANS: Attagene TRANS-FACTORIAL HepG2 Assay for human Glucocorticoid Receptor (GR) (AID 2282978; active = hit-call score of the fitted dose curve at least 0.9, where 1 is the maximum;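 also: activators score as hits since higher reporter transcript over DMSO is fitted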). Particulars: HepG2 Attagene TRANS GR reporter, mRNA transcription. The gist of the method: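 HepG2 cells transiently transfected with GAL4-UAS reporter units and exogenous GR-Gal4 chimera, dosed 24 h. Reporter mRNA by RT-PCR, FAM labeling, HpaI digest and capillary electrophoresis; gain-of-signal fit versus DMSO.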
Glucocorticoid receptor (Homo sapiens), sequence (P04150 whole entry, looked up, the tested form may be a part): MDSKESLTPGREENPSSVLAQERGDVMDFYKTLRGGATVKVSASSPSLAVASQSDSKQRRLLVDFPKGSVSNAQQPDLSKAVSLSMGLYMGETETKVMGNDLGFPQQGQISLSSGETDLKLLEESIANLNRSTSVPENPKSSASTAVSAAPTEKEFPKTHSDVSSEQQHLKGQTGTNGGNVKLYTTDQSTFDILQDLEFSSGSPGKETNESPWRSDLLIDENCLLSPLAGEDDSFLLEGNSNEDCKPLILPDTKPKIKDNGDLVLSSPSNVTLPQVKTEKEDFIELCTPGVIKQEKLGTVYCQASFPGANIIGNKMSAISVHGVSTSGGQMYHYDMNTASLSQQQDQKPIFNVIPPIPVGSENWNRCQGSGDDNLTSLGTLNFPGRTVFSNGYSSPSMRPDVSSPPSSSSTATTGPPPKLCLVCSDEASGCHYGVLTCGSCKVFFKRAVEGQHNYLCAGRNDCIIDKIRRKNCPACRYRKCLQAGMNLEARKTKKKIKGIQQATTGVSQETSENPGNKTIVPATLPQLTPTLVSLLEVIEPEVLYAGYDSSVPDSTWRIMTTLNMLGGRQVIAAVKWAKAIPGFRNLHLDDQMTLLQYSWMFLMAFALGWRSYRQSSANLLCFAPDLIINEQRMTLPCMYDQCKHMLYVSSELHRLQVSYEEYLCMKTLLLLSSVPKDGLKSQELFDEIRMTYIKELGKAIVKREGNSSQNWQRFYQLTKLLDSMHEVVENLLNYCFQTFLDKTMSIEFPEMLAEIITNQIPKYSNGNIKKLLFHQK

In experiment [17] the target is Bile acid receptor (Homo sapiens) (UniProt Q96RI1). Nature of the experiment: ATG_FXR_TRANS: Attagene TRANS-FACTORIAL HepG2 Assay for Farnesoid X Receptor (FXR) (AID 2282979; active = hit-call score of the fitted dose curve at least 0.9, where 1 is the maximum;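 also: hits raise reporter mRNA above DMSO so AC50 marks FXR activation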). The note with it: HepG2 Attagene TRANS FXR-GAL4 reporter transcription. The gist of the method:
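Read-out: fluorescent reporter transcripts quantified by capillary electrophoresis after RT-PCR of total RNA. Source cells were HepG2 transiently carrying chimeric NR-GAL4 plus GAL4-UAS reporter units, dosed 24 h. Activity fitted upward relative to DMSO baseline.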

A short description of experiment [18]: ATG_GAL4_TRANS: Attagene TRANS-FACTORIAL HepG2 Assay for GAL4 (Internal Marker) (AID 2282976; active = hit-call score of the fitted dose curve at least 0.9, where 1 is the maximum). The note with it: HepG2 Attagene TRANS GAL4 internal marker reporter. The gist of the method: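 RT-PCR/capillary electrophoresis readout of reporter mRNA. HepG2, transient MRTU transfection (GAL4-UAS reporters), 24 h compound exposure. Background-control endpoint, positive direction vs DMSO baseline.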

Experiment [19] concerns the target Nuclear receptor subfamily 1 group I member 3 (Homo sapiens) (UniProt Q14994). The experiment can be described thus: ATG_CAR_TRANS: Attagene TRANS-FACTORIAL HepG2 Assay for human Constitutive Androstane Receptor (CAR) (AID 2282969; active = hit-call score of the fitted dose curve at least 0.9, where 1 is the maximum;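 also: activators raise reporter mRNA above DMSO so AC50 marks induction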). Particulars: HepG2 Attagene TRANS-FACTORIAL CAR reporter. Summed up:
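HepG2 cells transiently transfected with multiplexed GAL4-UAS reporter units expressing chimeric NR-Gal4 proteins; compound exposure 24 h. Reporter mRNA measured by RT-PCR, 6-FAM labelling, HpaI digestion and capillary electrophoresis; gain-of-signal fitted against DMSO baseline.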

Inconclusive results are not listed. The source made the active and inactive calls. The calls were made as follows, unless noted: active = hit-call score of the fitted dose curve at least 0.9, where 1 is the maximum; inactive = score below 0.9.

Transcription factor Sp1 (Homo sapiens), sequence (P08047 whole entry, looked up): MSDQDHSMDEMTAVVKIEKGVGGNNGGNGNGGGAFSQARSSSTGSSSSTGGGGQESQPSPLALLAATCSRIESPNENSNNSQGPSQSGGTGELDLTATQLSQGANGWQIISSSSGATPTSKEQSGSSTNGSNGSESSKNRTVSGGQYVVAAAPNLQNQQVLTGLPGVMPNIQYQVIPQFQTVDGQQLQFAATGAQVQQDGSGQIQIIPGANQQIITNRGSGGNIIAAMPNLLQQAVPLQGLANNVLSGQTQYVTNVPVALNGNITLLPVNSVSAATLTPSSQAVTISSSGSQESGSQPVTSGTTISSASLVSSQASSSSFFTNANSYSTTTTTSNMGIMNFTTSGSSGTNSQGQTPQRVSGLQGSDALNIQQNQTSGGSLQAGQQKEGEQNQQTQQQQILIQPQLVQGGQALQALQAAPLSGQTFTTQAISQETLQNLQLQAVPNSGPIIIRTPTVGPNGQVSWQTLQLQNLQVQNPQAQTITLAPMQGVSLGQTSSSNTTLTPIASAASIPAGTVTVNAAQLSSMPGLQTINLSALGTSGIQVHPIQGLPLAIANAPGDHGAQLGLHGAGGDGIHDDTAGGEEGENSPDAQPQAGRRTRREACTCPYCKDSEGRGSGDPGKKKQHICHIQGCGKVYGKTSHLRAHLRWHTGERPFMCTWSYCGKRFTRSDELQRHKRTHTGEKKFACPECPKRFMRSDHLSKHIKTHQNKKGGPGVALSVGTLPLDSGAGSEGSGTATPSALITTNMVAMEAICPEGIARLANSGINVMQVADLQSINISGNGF
X-box-binding protein 1 (Homo sapiens), sequence (P17861 whole entry, looked up): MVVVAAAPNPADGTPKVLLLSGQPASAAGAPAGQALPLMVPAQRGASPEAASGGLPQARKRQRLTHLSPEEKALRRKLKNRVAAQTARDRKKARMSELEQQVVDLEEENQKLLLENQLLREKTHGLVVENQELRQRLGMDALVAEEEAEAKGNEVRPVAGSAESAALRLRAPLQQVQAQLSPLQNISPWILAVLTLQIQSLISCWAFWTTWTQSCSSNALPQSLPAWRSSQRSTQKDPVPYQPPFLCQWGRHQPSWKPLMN
Signal transducer and activator of transcription 3 (Homo sapiens), sequence (P40763 whole entry, looked up): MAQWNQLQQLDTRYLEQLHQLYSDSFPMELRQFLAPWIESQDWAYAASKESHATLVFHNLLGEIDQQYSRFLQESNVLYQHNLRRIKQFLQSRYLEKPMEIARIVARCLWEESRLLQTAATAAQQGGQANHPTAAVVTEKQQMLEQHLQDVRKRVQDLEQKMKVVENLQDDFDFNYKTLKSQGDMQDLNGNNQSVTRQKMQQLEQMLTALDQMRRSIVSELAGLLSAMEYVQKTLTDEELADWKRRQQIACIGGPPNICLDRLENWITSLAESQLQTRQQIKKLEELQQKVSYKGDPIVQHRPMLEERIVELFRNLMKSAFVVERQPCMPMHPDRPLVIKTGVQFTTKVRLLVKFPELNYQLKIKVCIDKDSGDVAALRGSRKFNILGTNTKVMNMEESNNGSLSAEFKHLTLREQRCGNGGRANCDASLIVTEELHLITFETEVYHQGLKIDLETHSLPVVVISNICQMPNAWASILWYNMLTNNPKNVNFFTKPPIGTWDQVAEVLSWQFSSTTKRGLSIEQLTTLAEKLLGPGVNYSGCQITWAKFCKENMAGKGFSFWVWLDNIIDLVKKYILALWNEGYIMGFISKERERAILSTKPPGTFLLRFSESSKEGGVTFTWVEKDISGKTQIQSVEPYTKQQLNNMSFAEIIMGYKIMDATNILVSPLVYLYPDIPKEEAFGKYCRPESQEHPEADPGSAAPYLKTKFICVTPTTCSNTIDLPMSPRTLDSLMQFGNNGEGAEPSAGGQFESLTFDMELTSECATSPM
Bile acid receptor (Homo sapiens), sequence (Q96RI1 whole entry, looked up, the tested form may be a part): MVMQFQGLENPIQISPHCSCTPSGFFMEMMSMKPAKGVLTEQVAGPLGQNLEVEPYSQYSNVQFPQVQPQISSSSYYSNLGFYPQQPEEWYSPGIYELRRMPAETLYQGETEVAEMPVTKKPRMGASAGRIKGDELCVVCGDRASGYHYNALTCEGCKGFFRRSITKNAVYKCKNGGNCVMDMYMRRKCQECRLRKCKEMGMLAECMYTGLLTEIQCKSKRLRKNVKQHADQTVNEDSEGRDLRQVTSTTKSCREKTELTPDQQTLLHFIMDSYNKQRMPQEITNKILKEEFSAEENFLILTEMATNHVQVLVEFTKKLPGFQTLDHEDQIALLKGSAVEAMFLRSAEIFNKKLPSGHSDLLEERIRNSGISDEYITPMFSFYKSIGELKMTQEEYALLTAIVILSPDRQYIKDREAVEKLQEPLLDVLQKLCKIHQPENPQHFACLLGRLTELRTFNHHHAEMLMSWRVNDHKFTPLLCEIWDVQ
Estrogen-related receptor gamma (Homo sapiens), sequence (P62508 whole entry, looked up, the tested form may be a part): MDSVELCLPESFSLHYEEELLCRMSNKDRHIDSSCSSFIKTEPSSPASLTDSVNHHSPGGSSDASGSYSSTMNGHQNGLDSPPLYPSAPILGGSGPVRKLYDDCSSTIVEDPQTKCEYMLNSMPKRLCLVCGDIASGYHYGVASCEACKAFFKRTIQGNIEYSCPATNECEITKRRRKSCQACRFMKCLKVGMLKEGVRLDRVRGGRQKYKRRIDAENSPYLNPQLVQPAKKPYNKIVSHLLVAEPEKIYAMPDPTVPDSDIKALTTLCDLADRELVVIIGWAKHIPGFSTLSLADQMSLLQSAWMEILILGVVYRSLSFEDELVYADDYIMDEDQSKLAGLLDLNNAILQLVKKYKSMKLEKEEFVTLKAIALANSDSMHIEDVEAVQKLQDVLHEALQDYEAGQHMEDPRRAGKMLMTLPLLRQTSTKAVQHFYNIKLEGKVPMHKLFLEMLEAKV
Estrogen receptor (Homo sapiens), sequence (P03372 whole entry, looked up, the tested form may be a part): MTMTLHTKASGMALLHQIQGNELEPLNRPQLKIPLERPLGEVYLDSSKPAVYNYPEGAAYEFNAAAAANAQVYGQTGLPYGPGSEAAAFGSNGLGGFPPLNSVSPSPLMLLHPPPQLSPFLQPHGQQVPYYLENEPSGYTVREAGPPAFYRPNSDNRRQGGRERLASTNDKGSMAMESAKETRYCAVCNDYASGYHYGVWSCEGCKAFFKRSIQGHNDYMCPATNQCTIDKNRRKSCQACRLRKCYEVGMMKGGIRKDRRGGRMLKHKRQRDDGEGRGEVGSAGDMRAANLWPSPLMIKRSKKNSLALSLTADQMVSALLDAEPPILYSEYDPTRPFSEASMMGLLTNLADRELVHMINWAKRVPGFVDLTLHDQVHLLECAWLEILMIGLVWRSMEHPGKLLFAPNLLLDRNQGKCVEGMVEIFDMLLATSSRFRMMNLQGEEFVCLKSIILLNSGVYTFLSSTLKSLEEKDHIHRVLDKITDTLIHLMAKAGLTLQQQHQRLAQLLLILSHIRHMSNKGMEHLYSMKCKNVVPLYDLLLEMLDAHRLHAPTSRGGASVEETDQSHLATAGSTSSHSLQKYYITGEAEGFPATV
Nuclear receptor subfamily 1 group I member 3 (Homo sapiens), sequence (Q14994 whole entry, looked up, the tested form may be a part): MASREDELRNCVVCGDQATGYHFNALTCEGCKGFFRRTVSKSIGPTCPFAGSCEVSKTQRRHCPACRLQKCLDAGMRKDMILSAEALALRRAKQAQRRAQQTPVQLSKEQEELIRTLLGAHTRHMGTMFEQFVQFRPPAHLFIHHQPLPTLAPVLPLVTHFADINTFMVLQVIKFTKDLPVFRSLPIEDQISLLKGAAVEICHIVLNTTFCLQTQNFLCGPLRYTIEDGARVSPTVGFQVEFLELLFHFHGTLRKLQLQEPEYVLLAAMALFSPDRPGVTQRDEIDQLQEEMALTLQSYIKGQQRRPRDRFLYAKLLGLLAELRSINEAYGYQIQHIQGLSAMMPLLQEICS
Steroid hormone receptor ERR1 (Homo sapiens), sequence (P11474 whole entry, looked up, the tested form may be a part): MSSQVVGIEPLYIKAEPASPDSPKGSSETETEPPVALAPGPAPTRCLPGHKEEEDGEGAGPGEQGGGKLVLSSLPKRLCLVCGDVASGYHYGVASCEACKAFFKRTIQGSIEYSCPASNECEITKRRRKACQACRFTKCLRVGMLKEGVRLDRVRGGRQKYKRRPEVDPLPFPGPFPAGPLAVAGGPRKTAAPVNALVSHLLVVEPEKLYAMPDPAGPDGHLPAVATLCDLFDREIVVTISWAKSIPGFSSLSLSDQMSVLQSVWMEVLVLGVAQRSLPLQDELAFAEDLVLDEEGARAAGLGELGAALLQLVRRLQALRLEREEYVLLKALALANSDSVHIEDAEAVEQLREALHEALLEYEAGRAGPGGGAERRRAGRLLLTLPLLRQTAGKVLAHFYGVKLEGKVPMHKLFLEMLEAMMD

In the case of `ClCCN1CCOCC1`, the compound was classed as inactive in [1], in [2], in experiment [3], in experiment [4], in [5] and in experiment [6]. Further, the compound was called inactive in experiment [7], in experiment [8], in experiment [9], in experiment [10] and in experiment [11].
With `CC(c1ccccc1)(c1ccc(O)cc1)c1ccc(O)cc1`, the outcome in experiment [1], in experiment [12], in experiment [2], in experiment [4], in experiment [5] and in experiment [7] was inactive. Besides, the compound was called inactive in experiment [8], in [13], in experiment [14], in experiment [15] and in experiment [16]. Also, the half-maximal activity concentration (AC50) was 13.2 µM (active) in [3]; 1.8 µM (active) in [9]; 0.145 µM (active) in [10]; 15 µM (active) in [11]; 12.5 µM (active) in experiment [17].
Take `BrCC(Br)c1ccccc1` (stereo not given): the compound was classed as inactive in [1], in experiment [12], in [2], in experiment [3], in [4] and in experiment [5]. The compound was called inactive in experiment [7], in experiment [8], in experiment [9], in experiment [11], in experiment [18] and in [16]. In addition, the result in experiment [17] was inactive.
For `CC(C)=CC1C(C(=O)OCc2cccc(Oc3ccccc3)c2)C1(C)C` (stereo not given), the outcome in [1], in experiment [12], in [2], in [3], in experiment [4] and in experiment [5] was inactive. The compound was called inactive in experiment [7], in experiment [8], in [19], in [13], in [11] and in experiment [14]. The result in [18], in experiment [15] and in experiment [17] was inactive.
As to `Nc1ncn[nH]1`, the result in experiment [1], in experiment [12], in experiment [2], in experiment [3], in [4] and in experiment [5] was inactive. For the same compound, the outcome in [7], in [8], in [19] and in experiment [11] was inactive.

The term AC50 denotes the midpoint of the concentration-response curve, whichever way the signal moves.
